# Luc counter: Kinase-Glo luciferase inhibition (counter-screen). Q27757. 200,000 tested, 0.28% active. Kinase-Glo luciferase, ATP luminescence, 8 min. AID 1379. Potency, µM (doses to about 38.3 µM), inactives show top-dose activity change, negative = inhibition, hits mostly inhibitors; active = well fitted inhibition curve with a large enough effect; inconclusive = small, poorly fitted or top-dose-only effect; note: potency is the fitted concentration of half-maximal effect; nearly all actives have a fitted effect of over 60% in size
#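 Compounds were added to a substrate mix at pH 7.2 (50 mM imidazole, 10 uM ATP, within the enzyme's linear range), followed by Kinase-Glo detection reagent; luminescence was measured after 8 minutes at ambient temperature.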
# Lamin A splicing: changes lamin A minigene splicing in HeLa cells. Potency, µM (titrated, usually from 46.1 µM), without a hit: at the top dose ratio change, negative = inhibition, actives largely listed as inhibitors. HeLa LMNA splicing GFP/RFP minigene ratio, 48 h. AID 1487. 200,000 tested, 0.01% active; active = well fitted inhibition curve with a large enough effect in the signal ratio, with a control signal flat, not every such curve was filed as active; inconclusive = small, poorly fitted or top-dose-only effect, or effect the other way, or a change in a side signal; the % refers to the signal ratio; note: potency is the fitted concentration of half-maximal effect
#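 S3 HeLa cells stably expressing lamin A-EGFP splicing minigene plus DsRed2, 600 cells/well, 48 h compound exposure at 37C. Laser-scanning cytometry; analysed as GFP (500-530 nm)/RFP (575-640 nm) total intensity ratio; 0.5% DMSO vehicle.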
# PNC assembly inh: inhibitors of perinucleolar compartment assembly. PC3M PTB-GFP, PNC prevalence imaging, 16 h; stronger effect = lower value. activity change (PNC), negative = inhibition, % at 10 µM. 140,000 tested, 3.1% active. AID 2417;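 active = readout at or below -70, meaning at least 70% loss of cells showing the perinucleolar compartment, a nuclear body marking cancer cells; inconclusive = readout between -30 and a set limit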;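 note: plate controls were DMSO wells for no effect and camptothecin positive control wells for full effect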
#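 PC3M cells stably expressing PTB-GFP, 750–1000 cells/well, treated 16 h at 37 °C with compound (23 nl of library stock), in duplicate. After paraformaldehyde fixation and Hoechst stain, imaged at 20x; PNC prevalence scored by image analysis.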
# IMPase inh: IMPase inhibition in cells; CHO-M1 cells, IP1 accumulation, HTRF TR-FRET ratio; inhibition (IP1 accumulation), % at 46.1 µM; 120,000 tested, under 10 active; AID 901; active = well fitted curve in the direction sought with a large enough effect in the signal ratio, not every such curve was filed as active; inconclusive = small, poorly fitted or top-dose-only effect, or a change in a side signal; inactive = no such curve, though single readings can be large or run the other way; the % refers to the signal ratio;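 note: cells stimulated with carbachol in lithium chloride buffer; plate controls were DMSO basal wells for no effect and reference inhibitor wells for full effect; higher means more IMPase inhibition seen as more IP1 and lower FRET ratio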
# Target sequence (P97697 whole entry, looked up): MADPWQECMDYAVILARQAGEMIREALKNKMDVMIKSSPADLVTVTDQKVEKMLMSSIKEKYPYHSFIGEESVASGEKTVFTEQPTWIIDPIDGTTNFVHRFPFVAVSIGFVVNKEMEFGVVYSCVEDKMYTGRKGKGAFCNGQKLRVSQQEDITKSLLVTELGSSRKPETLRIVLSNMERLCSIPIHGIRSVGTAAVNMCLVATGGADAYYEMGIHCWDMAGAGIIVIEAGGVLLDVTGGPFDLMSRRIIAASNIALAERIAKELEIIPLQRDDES
#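 The IP-One HTRF competitive assay in carbachol-stimulated CHO-M1 cells quantifies cellular IP1. Compounds spanned up to 46 uM final, and activity is expressed as AC50 from concentration-response fits of the ratio and donor data.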
# ALDH1A1 inh: inhibitors of human aldehyde dehydrogenase 1A1; Purified ALDH1A1, NADH fluorescence, propionaldehyde substrate; Potency, µM (series often up to 75.3 µM), inactives show at the highest dose activity, negative = inhibition, hits mostly inhibitors; 220,000 tested, 7.3% active;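 note: potency is the fitted concentration of half-maximal effect; plate controls were no enzyme wells and a reference inhibitor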
# Target sequence (P00352 whole entry, looked up): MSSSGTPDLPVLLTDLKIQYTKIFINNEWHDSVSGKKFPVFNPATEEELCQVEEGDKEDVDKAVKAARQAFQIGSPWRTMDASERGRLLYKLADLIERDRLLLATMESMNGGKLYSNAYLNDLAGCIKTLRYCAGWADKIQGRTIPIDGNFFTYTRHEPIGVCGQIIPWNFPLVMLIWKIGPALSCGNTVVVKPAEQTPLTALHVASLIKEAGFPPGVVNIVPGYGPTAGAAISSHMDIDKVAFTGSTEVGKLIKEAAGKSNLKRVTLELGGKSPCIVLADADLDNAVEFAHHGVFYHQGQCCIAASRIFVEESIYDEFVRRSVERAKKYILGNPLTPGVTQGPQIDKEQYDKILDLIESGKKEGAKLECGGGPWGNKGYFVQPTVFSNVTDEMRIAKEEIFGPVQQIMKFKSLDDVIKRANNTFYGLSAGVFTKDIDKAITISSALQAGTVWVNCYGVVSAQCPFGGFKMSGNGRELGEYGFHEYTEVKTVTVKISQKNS
# HPGD block: inhibitors of human 15-hydroxyprostaglandin dehydrogenase (HPGD); 150,000 tested, 4.3% active; Potency, µM, without a hit: top-dose activity change, negative = inhibition, actives largely listed as inhibitors; P15428; purified HPGD, NADH fluorescence kinetic, PGE2 substrate; note: potency is the fitted concentration of half-maximal effect
#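 NADH formation kinetics: reaction with 30 uM PGE2 and 1 mM NAD+ (final), 20 nM enzyme, Tris-HCl pH 8 with Tween 20, after 15 min compound preincubation at room temperature. Fluorescence change, last versus first of five reads.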
# * marks the source's active call; other numbers are inactive results; ? = inconclusive; / = no result given; ! = not confirmed by another sample; [ ] = remark or other dose. Only some compounds are listed: those with a hit (about 10% of all), similar ones and a draw of the others. Unless noted, calls come from the whole dose curve; as a rule, active = well fitted inhibition curve with a large enough effect (not every such curve was filed as active); inconclusive = small, poorly fitted or top-dose-only effect, or another doubt; inactive = no such curve, though single readings can be large or run the other way. Unless noted, % is set by controls: 0 for no effect and ±100 for the full control effect.
SMILES,Luc counter,Lamin A splicing,PNC assembly inh,IMPase inh,ALDH1A1 inh,HPGD block
O=C(CSc1nc2ccccc2n1S(=O)(=O)c1ccccc1)N1CCCCC1,2.6%,-3.8%,-6.1,8.1,-6.2%,1.78µM*
C[C@H]1Cc2c(-c3ccccc3)nc3c(c2CO1)CN(C(=O)c1ccco1)CC3,-2.3%[7.66 µM],11.8%[9.22 µM],/,/,6.9%[13.5 µM],-2.3%
NNC(=O)c1sc2cc(C(F)(F)F)cnc2c1-c1cccs1,/,/,/,/,0.199µM*,/
c1ccc(-c2ccn3nnnc3n2)cc1,2.5%,-3.5%,-100.0*,-11.5,0.3%,-18.4%
Cc1ccc(S(=O)(=O)/N=C(\CN2CCCCC2)N2CCOCC2)cc1,-0.1%,16.0%,-0.9,6.1,11.2µM*,-4.2%
CN(C)C(=O)CSc1nc2ccccc2c(=O)[nH]1,3.0%,-7.5%,-11.3,-6.0,-10.6%,-22.5%
Cc1cc(C)cc(NC(=O)c2ccc(CSc3nnnn3C)cc2)c1,0.2%,?,8.8,4.3,6.8%,-9.5%
FC(F)Sc1nnc(-c2cccs2)n1-c1ccccc1,2.5%,-8.1%,-80.1*,-0.3,26.3%,-12.5%
C=CCn1c(SCC(=O)Nc2cc3oc4ccccc4c3cc2OC)nnc1-c1cnccn1,/,-0.8%,?,16.5,28.2µM*,/
CCc1ccc(CN(Cc2ccco2)c2cnc(S(C)(=O)=O)nc2C(=O)Nc2ccc(C)c(Cl)c2)cc1,/,21.1%[46 µM],/,/,/,/
O=C(CC1N=C2c3ccccc3N=C(SCc3ccccc3Cl)N2C1=O)NCCc1ccccc1 (stereo not given),/,-15.8%[46 µM],/,/,/,/
Cc1ccc(/C=C/C(=O)Nc2cccc3ncccc23)o1,3.7%,-0.8%,-0.2,-0.4,?,31.6µM*
CCCSc1nc2c(c(=O)[nH]1)C(c1ccc(O)c(OCC)c1)CC(=O)N2 (stereo not given),/,6.1%[46 µM],/,/,/,/
CC1CCN(c2nc3ccc(C(=O)N4CCN(Cc5ccccc5)CC4)cc3s2)CC1,0.3%,?,?,2.8,20µM*,14.1µM*
CC1=CC(C)(C)NC(=S)N1c1cccc2ccccc12,-2.7%,-2.8%,-0.4,?,22.4µM*,0.9%
C=C(C)C1CC=C(C)/C(=N/NC(=S)Nc2ccccc2)C1 (stereo not given),1.8%,?,37.2,/,35.5µM*,-15.5%
CCOc1ccccc1CNC(=O)CSc1n[nH]c(-c2ccccc2Cl)n1,/,-4.0%[46 µM],/,/,/,/
CC(CS(=O)(=O)c1cccc2cccnc12)N1CCCCC1 (stereo not given),/,-11.4%,44.1,10.4,20µM*,/
O=C(CSc1nnnn1-c1cccnc1)Nc1ccc(OCc2ccccc2)cc1,-5.7%,1.7%,-28.0,0.7,3.98µM*,-12.5%
CN(C)S(=O)(=O)c1ccc(C(=O)NC2CCCc3ccccc32)cc1 (stereo not given),0.8%,/,/,/,20µM*,/
CCC(=O)Nc1ccc(S(=O)(=O)N2CCOCC2)cc1,-2.9%,2.5%,-80.4*,-6.5,1.8%,-4.9%
COc1ccc(Nc2nc(N)nc(CSc3n[nH]c(-c4ccccc4)n3)n2)cc1,-7.1%,-15.5%,35.5,13.8,2.1%,22.4µM*
Cc1ccc(/C=C2\C(=O)ON=C2c2ccccc2)o1,0.3%,?,/,/,?,/
CCn1c2ccccc2c2cc(NC(=O)CSc3nnc(-c4cccc(C)c4)o3)ccc21,3.7%,?,?,3.0,17.8µM*,-10.0%
CCN1C(=O)CC(N2CCN(c3ccc(C(=O)c4ccccc4)cc3)CC2)C1=O (stereo not given),-2.9%,?,8.2,4.1,?,22.4µM*
SMILES,Luc counter,Lamin A splicing,PNC assembly inh,IMPase inh,ALDH1A1 inh,HPGD block
Cc1noc(C)c1COC(=O)c1cnc(Cl)c(Cl)c1,-0.5%,11.0%[46 µM],/,/,0.562µM*,/
C(=C\c1ccccc1)/CSc1nnc(-c2cnccn2)n1Cc1ccco1,-2.3%,?,9.1,9.1,22.4µM*,-19.9%
CCc1nc(SCC(=O)Nc2ccc(NC(C)=O)cc2)n[nH]1,/,/,/,3.8,/,/
CCOc1ccc(C(=O)Nc2nc(-c3ccc(Br)cc3)ns2)cc1,/,13.7%[46 µM],/,/,/,/
Cc1ccc(S(=O)(=O)n2nc(-c3cccnc3)nc2N)cc1,0.0%,6.4%,?,1.5,6.9%,-8.7%
O=C(Nc1ccccc1)N1CC[C@@]2(CCCN(C(=O)c3cnccn3)C2)C1,-1.4%,/,/,/,12.2%,-8.2%
COCCn1c(SCC(=O)N2CCC(C)CC2)nc2ccccc2c1=O,2.8%,-2.0%,28.0,7.5,11.2µM*,-5.1%
CCn1c(-c2csc(-c3ccccc3)n2)n[nH]c1=S,-3.8%,?,-11.9,-17.8,?,?
COc1ccccc1C(=O)OCc1cc(=O)n2nc(C3CC3)sc2n1,/,12.1%[46 µM],/,/,/,/
O=C(CN(c1ccc(F)cc1)S(=O)(=O)c1ccccc1)NCc1ccco1,-2.6%,24.2%,18.0,3.4,1.9%,5.8%
COc1cc(SC)ccc1C(=O)N(C)Cc1ccccc1,-2.6%,-2.9%,47.0,5.3,-2.6%,?
CN1CCc2cccc3c2[C@@H]1Cc1ccc(O)c(O)c1-3,-3.9%,?,-10.8,?,25.1µM*,8.91µM*!
COc1ccc(-c2cn3nc(N4CCCC(C(=O)Nc5ccccc5F)C4)sc3n2)cc1 (stereo not given),/,-12.2%[46 µM],/,/,/,/
CCOC(=O)c1[nH]ncc1CN1CCCC(C(=O)c2ccc(SC)cc2)C1 (stereo not given),-10.3%,/,/,/,35.5µM*,/
O=[N+]([O-])c1cc(S(=O)(=O)NCCN2CCOCC2)ccc1Sc1nnnn1-c1ccccc1,-1.3%,?,-15.2,/,14.1µM*,-8.4%
O=C(CCCn1c(=O)[nH]c2ccccc2c1=O)N1CCN(c2ccccc2)CC1,/,-0.7%[46 µM],/,/,/,/
O=C(CSc1nc2cc(Cl)ccc2o1)c1cccs1,-4.7%,0.0%,?,5.7,-2.3%,14.1µM*
Cn1c(=O)[nH]c2cc(-c3noc(-c4ccc(C#N)cc4)n3)ccc21,/,-3.1%[46 µM],/,/,/,/
COCCN1CN(S(=O)(=O)c2ccc(Cl)cc2)c2nc3ccccc3nc21,-0.4%,12.0%,?,-1.6,23.8µM*,-8.1%
O=C(C1CCCO1)N1CCN(Cc2nc3ccccc3c(=O)[nH]2)CC1 (stereo not given),-2.7%,6.6%,-135.3*,-4.7,?,-10.6%
COC(=O)c1[nH]c(=O)c2ccccc2c1OCc1ccccc1,-4.6%,4.8%,49.9,-3.1,?,-14.0%
CC(C)n1c(SCC(N)=O)nc2c1c(=O)[nH]c(=O)n2C,-6.5%,0.7%,-9.9,7.2,22.4µM*,?
CC(C)n1cc(C(=O)c2cc(Br)ccc2O)cc(C#N)c1=O,-5.6%,?,25.8,4.5,?,-13.6%
CCOc1ccc2nc(SC3CC(=O)N(c4ccc(C)cc4)C3=O)sc2c1 (stereo not given),-6.5%,1.4%,2.8,2.4,2.24µM*,-6.5%
Nc1cc(N2CCCCC2)c(Cl)cc1[N+](=O)[O-],0.7%,?,?,0.7,11.8%,-8.2%
